# PubChem BioAssay
# Activity calls are given as the source filed them. How the calls were made is not given here.
# Biological target: Pantothenate synthetase (Mycobacterium tuberculosis (strain ATCC 25618 / H37Rv)) (UniProt P9WIL5)
# Assay: Recombinant Mtb pantothenate synthetase (PanC) inhibitors, coupled enzyme, confirmatory (AID 375);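 further: 0% = full reaction with vehicle and 100% = no enzyme background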
# Conditions: coupled enzyme assay; at 10 µM, active compounds read high
# Chain of Pantothenate synthetase (Mycobacterium tuberculosis (strain ATCC 25618 / H37Rv)) (P9WIL5 whole entry, looked up): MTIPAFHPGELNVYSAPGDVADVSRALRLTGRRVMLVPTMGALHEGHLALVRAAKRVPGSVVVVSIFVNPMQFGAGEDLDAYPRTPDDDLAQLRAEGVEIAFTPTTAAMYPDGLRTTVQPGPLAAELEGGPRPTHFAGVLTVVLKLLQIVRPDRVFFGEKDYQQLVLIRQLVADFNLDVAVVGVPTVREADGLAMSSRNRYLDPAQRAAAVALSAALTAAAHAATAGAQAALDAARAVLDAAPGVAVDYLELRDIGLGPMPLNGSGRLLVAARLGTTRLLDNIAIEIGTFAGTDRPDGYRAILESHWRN
row,SMILES,inhibition
1,CC(=O)N1CCc2cc(Br)cc(S(=O)(=O)NCCCN3CCCC(C)C3)c21 (stereo not given),2% (inactive)
2,CN(Cc1cccs1)c1ncnc2sccc12,0% (inactive)
3,CSC1=C(C#N)C(C)CC(=O)N1 (stereo not given),0% (inactive)
4,CC(C)NC(=O)NC(=O)COc1cccc2c1OC(C)(C)C2,0% (inactive)
5,Nc1nc(-c2ccccc2)cc(C(F)(F)F)n1,5% (inactive)
6,c1ccc(-c2cc3c(nn2)CCc2nonc2-3)cc1,0% (inactive)
7,COc1ccc(CC(NC(C)=O)C(=O)NC2CCN(c3nc(C)cc(C)c3C#N)CC2)c(OC)c1 (stereo not given),0% (inactive)
8,O=C(CN(c1ccc(F)cc1)S(=O)(=O)c1ccc2c(c1)OCCO2)Nc1ccc2c(c1)OCO2,3% (inactive)
9,O=C(NC1CCCCC1)c1ccc(S(=O)(=O)N2CCCCC2)cc1,0% (inactive)
10,O=C(c1ccc2c(c1)OCO2)N1CCCN(C(=O)c2ccc3c(c2)OCO3)CC1,0% (inactive)
11,Cc1csc(NC(=O)c2cc3c(s2)-c2ccccc2OC3)n1,0% (inactive)
12,O=C(c1ccncc1)N1CCN(C(=O)c2cccs2)CC1,6% (inactive)
13,Cc1ccc(NC(=O)C2CCCN(S(=O)(=O)c3cnc[nH]3)C2)c(Br)c1 (stereo not given),0% (inactive)
14,O=C(O)C1CC(=O)N(Cc2ccccc2)C1 (stereo not given),1% (inactive)
15,CCOC(=O)N1CCC(NC(=O)Cn2c3c(c(-c4ccccc4Cl)cc2=O)CCC3)CC1,0% (inactive)
16,Cc1cccc(NC(=O)CCN2CCN(C/C=C/c3ccccc3)CC2)c1,0% (inactive)
17,CCOC(=O)c1ccc(NC2OC(=O)c3ccccc32)cc1 (stereo not given),4% (inactive)
18,O=C(Nc1cccc(O)c1)c1ccccc1,0% (inactive)
19,CCOc1ccc(C(=O)CN2CCN(S(=O)(=O)c3ccc(OC)cc3)CC2)cc1,1% (inactive)
20,O=C(O)c1c[nH]c2ccc(S(=O)(=O)N3CCN(c4ccc(F)cc4)CC3)cc2c1=O,0% (inactive)

row,SMILES,inhibition
1,O=C1CC(c2cccs2)CC2=C1C(c1ccccc1)n1ncnc1N2 (stereo not given),3% (inactive)
2,O=C(O)Cc1cc(I)c(Oc2ccc(O)c(I)c2)c(I)c1,0% (inactive)
3,Cc1cc2c(cc1C)-c1nnnn1C(C)(C)C2,4% (inactive)
4,O=c1c2ccccc2nnn1CSc1nnc2sc3ccccc3n12,0% (inactive)
5,O=S1(=O)C=C(Sc2nnc(-c3ccccc3)o2)c2ccccc21,3% (inactive)
6,O=C(c1ccc2c(c1)[nH]c(=S)n1c3ccccc3nc21)N1CCN(c2ncccn2)CC1,8% (inactive)
7,Cc1[nH]nc2c1C1(C(=O)N(Cc3ccc(Cl)cc3)c3ccccc31)C(C#N)=C(N)O2 (stereo not given),0% (inactive)
8,CC(C(=O)N1CC2(C)CC1CC(C)(C)C2)N1C(=O)c2ccccc2C1=O (stereo not given),8% (inactive)
9,CCCSc1nc(N)c(C#N)c(-c2ccc(C)cc2)c1C#N,2% (inactive)
10,O=C(NC(=O)c1ccc(Cl)cc1)Nc1cc(N2CCCCC2)ncn1,0% (inactive)
11,COC(=O)c1[nH]c2ccc(F)cc2c1NS(=O)(=O)c1ccc(OC)cc1OC,14% (inactive)
12,Cc1cccc(NC(=O)Nc2cccc(C#N)c2)n1,1% (inactive)
13,N#CCCCN1C(=O)C(O)(CC(=O)c2ccc3c(c2)OCCO3)c2ccccc21 (stereo not given),0% (inactive)
14,COc1cc2nc(C3CCC3)n(NC(=O)C3CCCC(OC)C3)c(=O)c2cc1OC (stereo not given),2% (inactive)
15,c1ccc(-c2ccc(C(c3ccccc3)n3ccnc3)cc2)cc1 (stereo not given),3% (inactive)
16,CCC(C)(C(=O)NC1CCCC1)N(Cc1cccs1)C(C)=O (stereo not given),2% (inactive)
17,O=C(O)c1cc(=O)cc(C(=O)O)[nH]1,0% (inactive)
18,O=c1c2ccccc2nc(-c2cccc(Cl)c2)n1O,4% (inactive)
19,C[C@]12CC[C@@H]3c4ccc(O[C@@H]5O[C@H](C(=O)O)[C@@H](O)[C@H](O)[C@H]5O)cc4CC[C@H]3[C@@H]1C[C@@H](O)[C@@H]2O,14% (inactive)
20,CC(=O)[C@@]1(O)CC[C@H]2[C@@H]3CCC4=CC(=O)CC[C@]4(C)[C@H]3[C@@H](O)C[C@@]21C,0% (inactive)
